The panel holds about 83,000 compounds, 20% with a hit somewhere; the sample as a whole holds those more often.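 Results are percent growth after 48 hours of single-concentration exposure. 100 means growth as in untreated cells, lower positive values show inhibition; negative values down to -100 show cell death.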 Activity calls are given as the source filed them. The calls were made as follows: active = growth percent below 10; inactive = the rest.
Assays:
Test in all cases: NCI-60 one-dose screen, 48 h (100 = growth as untreated, 0 = no growth, -100 = all killed)
Details in all cases: 10 µM unless noted
NCI-H23 lung = tested on: NCI-H23 lung
NCI-H226 lung = tested on: NCI-H226 lung
NCI-H322M lung = tested on: NCI-H322M lung
HOP-62 NSCLC = tested on: HOP-62 NSCLC
NCI-H460 lung = tested on: NCI-H460 lung
NCI-H522 lung = tested on: NCI-H522 lung
786-0 renal = tested on: 786-0 renal
COLO 205 colon = tested on: COLO 205 colon
DU-145 prostate = tested on: DU-145 prostate
K-562 leukemia = tested on: K-562 leukemia
MALME-3M melanoma = tested on: MALME-3M melanoma
MDA-MB-231 breast = tested on: MDA-MB-231 breast
SF-268 CNS = tested on: SF-268 CNS
SF-295 CNS = tested on: SF-295 CNS
SF-539 CNS = tested on: SF-539 CNS
M14 melanoma = tested on: M14 melanoma
HCT-15 colon = tested on: HCT-15 colon
UACC-257 melanoma = tested on: UACC-257 melanoma
A549/ATCC NSCLC = tested on: A549/ATCC NSCLC
RXF 393 renal = tested on: RXF 393 renal

Measured: growth

CC(=O)NCCSC(=O)C(=O)SCCNC(C)=O
inactive: NCI-H23 lung 109% | NCI-H226 lung 103% | NCI-H322M lung 144% | HOP-62 NSCLC 107% | NCI-H460 lung 114% | NCI-H522 lung 125% | 786-0 renal 95.5% | COLO 205 colon 122% | DU-145 prostate 116% | K-562 leukemia 95.6% | MALME-3M melanoma 138% | MDA-MB-231 breast 107% | SF-268 CNS 109% | SF-295 CNS 102% | SF-539 CNS 97.5% | M14 melanoma 106%

Nc1nc(Cl)c2[nH]cnc2n1
inactive: NCI-H23 lung 87% | NCI-H226 lung 101% | NCI-H322M lung 93.1% | HOP-62 NSCLC 95.2% | NCI-H460 lung 86.9% | NCI-H522 lung 96.2% | 786-0 renal 96.8% | COLO 205 colon 103% | DU-145 prostate 119% | K-562 leukemia 118% | MALME-3M melanoma 94.4% | MDA-MB-231 breast 111% | SF-268 CNS 101% | SF-295 CNS 93.7% | SF-539 CNS 97.4% | M14 melanoma 97.7% | HCT-15 colon 103%

CCN(CC)CCOc1ccc(C2=C(c3ccccc3)CCc3cc(OC)ccc32)cc1
active: NCI-H23 lung -11.6% | HOP-62 NSCLC -74.9% | NCI-H460 lung -55.9% | NCI-H522 lung -25.3% | 786-0 renal -82.3% | COLO 205 colon -69.6% | K-562 leukemia -31% | MALME-3M melanoma -91.4% | MDA-MB-231 breast -2.94% | SF-295 CNS -72.7% | SF-539 CNS -17.4% | M14 melanoma -63.6% | HCT-15 colon 6.79%
inactive: NCI-H226 lung 58.6% | NCI-H322M lung 17.6% | DU-145 prostate 41.3% | SF-268 CNS 33.1%

CN(C)c1ccc(/C=C\c2ccnc3ccccc23)cc1
active: NCI-H522 lung -7.89%
inactive: NCI-H23 lung 13.1% | NCI-H226 lung 39% | NCI-H322M lung 90.6% | HOP-62 NSCLC 82% | NCI-H460 lung 86.9% | 786-0 renal 65.1% | COLO 205 colon 81.2% | DU-145 prostate 85.1% | K-562 leukemia 26.8% | MALME-3M melanoma 84.8% | MDA-MB-231 breast 70.3% | SF-268 CNS 92.1% | SF-295 CNS 61.6% | SF-539 CNS 78.3% | UACC-257 melanoma 80.9% | M14 melanoma 83.9% | HCT-15 colon 58.5%

c1ccc(-n2nnnc2-c2cccc3ccccc23)cc1
active: NCI-H460 lung 9.98% | COLO 205 colon -17.8% | DU-145 prostate 7.52% | RXF 393 renal -5.16% | SF-295 CNS 1.28% | SF-539 CNS -18.8% | M14 melanoma 8.41%
inactive: NCI-H23 lung 52.1% | NCI-H226 lung 79.3% | NCI-H322M lung 30.2% | HOP-62 NSCLC 25.9% | A549/ATCC NSCLC 34.5% | 786-0 renal 24.7% | K-562 leukemia 13% | MALME-3M melanoma 34.8% | MDA-MB-231 breast 25.4% | SF-268 CNS 43.4% | UACC-257 melanoma 57.5% | HCT-15 colon 18.7%

CCCCCCCC/C=C/CCCCCCCC1=NC(C)(C)CN1CC(C)O (centres undefined)
active: NCI-H460 lung -34.9% | COLO 205 colon -91.3%
inactive: NCI-H23 lung 67% | NCI-H226 lung 89.6% | NCI-H322M lung 53.9% | HOP-62 NSCLC 36.5% | A549/ATCC NSCLC 27.9% | 786-0 renal 59% | DU-145 prostate 69.2% | MALME-3M melanoma 68.5% | MDA-MB-231 breast 30.5% | RXF 393 renal 14.7% | SF-268 CNS 55.5% | SF-295 CNS 32.4% | SF-539 CNS 29.2% | UACC-257 melanoma 87.2% | HCT-15 colon 18.3%

NC(=O)NN=C(C1CC1)C1CC1
inactive: NCI-H23 lung 93.8% | NCI-H226 lung 109% | NCI-H322M lung 110% | HOP-62 NSCLC 104% | NCI-H460 lung 106% | A549/ATCC NSCLC 103% | 786-0 renal 107% | COLO 205 colon 105% | DU-145 prostate 116% | K-562 leukemia 94.8% | MALME-3M melanoma 143% | MDA-MB-231 breast 118% | RXF 393 renal 138% | SF-268 CNS 102% | SF-295 CNS 106% | SF-539 CNS 90.2% | UACC-257 melanoma 101% | M14 melanoma 106%

C/C(=N\N1CC(=O)NC1=O)c1ccc([N+](=O)[O-])o1
inactive: NCI-H23 lung 101% | NCI-H226 lung 106% | NCI-H322M lung 121% | HOP-62 NSCLC 120% | NCI-H460 lung 94.6% | A549/ATCC NSCLC 97.3% | 786-0 renal 103% | COLO 205 colon 108% | DU-145 prostate 98.8% | K-562 leukemia 90.6% | MALME-3M melanoma 114% | MDA-MB-231 breast 106% | RXF 393 renal 128% | SF-268 CNS 84.7% | SF-295 CNS 104% | SF-539 CNS 108% | UACC-257 melanoma 81.9% | M14 melanoma 103% | HCT-15 colon 115%

Nc1ccccc1-c1ccc([N+](=O)[O-])cc1
inactive: NCI-H23 lung 68.7% | NCI-H226 lung 87.6% | NCI-H322M lung 57% | HOP-62 NSCLC 53.1% | NCI-H460 lung 33.6% | A549/ATCC NSCLC 63.3% | 786-0 renal 46.7% | COLO 205 colon 23.8% | DU-145 prostate 59.3% | K-562 leukemia 15.5% | MALME-3M melanoma 111% | MDA-MB-231 breast 67% | RXF 393 renal 111% | SF-268 CNS 49.4% | SF-295 CNS 44.2% | SF-539 CNS 52.8% | UACC-257 melanoma 78.9% | M14 melanoma 44.7% | HCT-15 colon 47.8%

CCOC(=O)c1ccccc1OC(=O)NNc1ccccc1
active: K-562 leukemia 5.06%
inactive: NCI-H23 lung 100% | NCI-H226 lung 88.8% | NCI-H322M lung 58% | HOP-62 NSCLC 70.6% | NCI-H460 lung 30.5% | A549/ATCC NSCLC 74.1% | 786-0 renal 44.6% | COLO 205 colon 76.2% | DU-145 prostate 82% | MALME-3M melanoma 82.1% | MDA-MB-231 breast 81.3% | RXF 393 renal 124% | SF-268 CNS 65.6% | SF-295 CNS 49.1% | SF-539 CNS 10.7% | UACC-257 melanoma 85.8% | M14 melanoma 57.3% | HCT-15 colon 46%

CC(=O)Nc1ccc2c(c1)Cc1c(F)c(F)c(F)c(F)c1-2
inactive: NCI-H23 lung 25.2% | NCI-H226 lung 76.5% | NCI-H322M lung 81.9% | HOP-62 NSCLC 107% | NCI-H460 lung 65.8% | NCI-H522 lung 23.2% | 786-0 renal 75.3% | COLO 205 colon 105% | DU-145 prostate 96.4% | K-562 leukemia 104% | MALME-3M melanoma 113% | MDA-MB-231 breast 75.1% | SF-268 CNS 91.9% | SF-295 CNS 90.5% | SF-539 CNS 87.7% | M14 melanoma 114% | HCT-15 colon 83.4%

CC(=O)Oc1ccc(C23c4ccccc4C2(OC(C)=O)c2cc(OC(C)=O)ccc23)cc1 (centres undefined)
inactive: NCI-H23 lung 96.2% | NCI-H226 lung 140% | NCI-H322M lung 107% | HOP-62 NSCLC 53.1% | NCI-H460 lung 88.7% | A549/ATCC NSCLC 97% | 786-0 renal 69.3% | COLO 205 colon 95.5% | DU-145 prostate 103% | K-562 leukemia 63.4% | MALME-3M melanoma 137% | MDA-MB-231 breast 73.9% | RXF 393 renal 93.5% | SF-268 CNS 94.3% | SF-295 CNS 96.9% | SF-539 CNS 100% | UACC-257 melanoma 105% | M14 melanoma 104% | HCT-15 colon 65.8%

COc1ccc(/C=C2\NC(=S)NC2=O)cc1
inactive: NCI-H23 lung 113% | NCI-H226 lung 100% | NCI-H322M lung 95.2% | HOP-62 NSCLC 83.5% | NCI-H460 lung 104% | A549/ATCC NSCLC 107% | 786-0 renal 109% | COLO 205 colon 88.2% | DU-145 prostate 118% | K-562 leukemia 117% | MALME-3M melanoma 77.5% | MDA-MB-231 breast 94.5% | RXF 393 renal 126% | SF-268 CNS 106% | SF-295 CNS 119% | SF-539 CNS 98.3% | UACC-257 melanoma 106% | M14 melanoma 100% | HCT-15 colon 93.5%

Nc1cc(Cl)c(S(N)(=O)=O)cc1S(N)(=O)=O
inactive: NCI-H23 lung 87.1% | NCI-H226 lung 92.8% | NCI-H322M lung 87.9% | HOP-62 NSCLC 111% | NCI-H460 lung 106% | NCI-H522 lung 68.8% | 786-0 renal 100% | COLO 205 colon 109% | DU-145 prostate 121% | K-562 leukemia 104% | MALME-3M melanoma 84.5% | MDA-MB-231 breast 113% | SF-268 CNS 113% | SF-295 CNS 111% | SF-539 CNS 88.1% | M14 melanoma 108% | HCT-15 colon 97.9%

C[n+]1ccc(Nc2ccc(NC(=O)c3ccc(Nc4cc[n+](C)c5ccc(N)cc45)cc3)cc2)cc1
inactive: NCI-H23 lung 104% | NCI-H226 lung 82.6% | NCI-H322M lung 146% | HOP-62 NSCLC 102% | NCI-H460 lung 82.6% | NCI-H522 lung 109% | 786-0 renal 97% | COLO 205 colon 92.8% | DU-145 prostate 119% | K-562 leukemia 88.5% | MALME-3M melanoma 142% | MDA-MB-231 breast 97% | SF-268 CNS 105% | SF-295 CNS 72.7% | SF-539 CNS 85.9% | M14 melanoma 103% | HCT-15 colon 99.9%

O=C(O)C(=O)O
inactive: NCI-H23 lung 15.2% | NCI-H226 lung 96.6% | NCI-H322M lung 95.2% | HOP-62 NSCLC 108% | NCI-H460 lung 111% | NCI-H522 lung 33.1% | 786-0 renal 96.9% | COLO 205 colon 108% | DU-145 prostate 99.6% | K-562 leukemia 116% | MALME-3M melanoma 108% | MDA-MB-231 breast 102% | SF-268 CNS 108% | SF-295 CNS 110% | SF-539 CNS 94.8% | M14 melanoma 109% | HCT-15 colon 95%

C=C1CC[C@@H]2[C@](C)(COC(C)=O)[C@H](OC(C)=O)CC[C@@]2(C)[C@@H]1CC(Nc1ccc(S(=O)(=O)Nc2cc(C)on2)cc1)C1=CCOC1=O (some centres undefined)
active: NCI-H522 lung -20.2% | K-562 leukemia 9.67% | SF-539 CNS 6.3% | HCT-15 colon 0.176%
inactive: NCI-H23 lung 71% | NCI-H226 lung 79.5% | NCI-H322M lung 80.4% | HOP-62 NSCLC 60.2% | A549/ATCC NSCLC 72.2% | 786-0 renal 89.8% | COLO 205 colon 29% | DU-145 prostate 71.1% | MALME-3M melanoma 56.6% | MDA-MB-231 breast 61.1% | RXF 393 renal 29.8% | SF-268 CNS 67.3% | SF-295 CNS 100% | UACC-257 melanoma 68.9% | M14 melanoma 29.9%

Source: PubChem BioAssay (NCI)
